This is an account of results in the supplement of paper PMC8728848.

This excerpt belongs to a sample that is enriched for the strongest signals.

Holding throughout (experiment): glycan array binding signal (z-score within array); higher = stronger binding
Conditions in all cases: glycan notation: IUPAC condensed, linker removed

One experiment concerns the target Fuc(a1-2)Gal. The method in brief:
(§1)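 The binding signal is a Z-score computed within each array. Data were drawn from 3228 arrays in the Consortium for Functional Glycomics database, restricted to those with a known protein sequence. Scores were averaged over arrays of the same protein sequence at different concentrations or buffers, and over linkers, and negative values can be taken as non-binding.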

For experiment [1], the target named is Fuc(a1-2)[Gal(a1-3)]Gal(b1-4)GlcNAc. The method in brief: as §1
The target in experiment [2] is Fuc(a1-2)[Gal(a1-3)]Gal(b1-4)[Fuc(a1-3)]GlcNAc. The method in brief: as §1
The target in the next experiment is Gal(a1-4)Gal(b1-4)GalNAc. In outline:
as §1

Another experiment has as its target Gal(b1-2)Gal. The method in brief: as §1
In experiment [3] the target is Gal(b1-3)GalNAc(b1-3)Gal(a1-4)Gal(b1-4)Glc. The method in brief: as §1
A further experiment addresses Gal(b1-4)Glc6S. In outline:
as §1

Experiment [4] deals with GlcNAc(a1-3)Gal(b1-4)GlcNAc. The method in brief:
as §1

The target of experiment [5] is GlcNAc(b1-2)Gal(b1-3)GlcNAc. The method in brief: as §1
Experiment [6] concerns the target GlcNAc(b1-3)[GlcNAc(b1-6)]GlcNAc. In outline: as §1
Experiment [7] concerns the target GlcNAc(b1-4)Gal(b1-4)GlcNAc. The method in brief: as §1
For experiment [8], the target named is GlcNAc(b1-4)GlcNAc(b1-4)GlcNAc(b1-4)GlcNAc(b1-4)GlcNAc. The method in brief:
as §1

The target in experiment [9] is Man(a1-3)[Man(a1-6)]Man(a1-6)[Man(a1-3)]Man(b1-4)GlcNAc(b1-4)GlcNAc. In outline:
as §1

Experiment [10] concerns the target Neu5Ac(a2-3)Gal(b1-3)GalNAc(b1-3)Gal(a1-4)Gal(b1-4)Glc. In outline:
as §1

The target of experiment [11] is Neu5Ac(a2-3)Gal(b1-3)GlcNAc. The method in brief: as §1
Experiment [12] deals with Neu5Ac(a2-3)Gal6S(b1-4)[Fuc(a1-3)]GlcNAc. The method in brief: as §1
The next experiment deals with Neu5Ac(a2-6)GalNAc. In outline: as §1
Experiment [13] concerns the target Neu5Gc(a2-3)Gal(b1-3)[Fuc(a1-4)]GlcNAc. The method in brief:
as §1

B1: CVNH3T (Magnaporthe grisea) (protein)
chain: GSHIGPYGNYAGNFSGSSRDICLDGARLRAECRRGDGGYSTSVIDLNRYLSNDNGHFRWVSGGGGGGGTATVTVQQGDTLRDIGRRFDCDFHEIARRNNIQNEDLIYPGQVLQVPTKGGSGGGAGNFWDSARDVRLVDGGKVLEAELRYSGGWNRSRIYLDEHIGNRNGELIHC
Consider B1, for which the “glycan array binding signal (z-score)” value in the experiment with Fuc(a1-2)Gal is -0.223; in experiment [1] it was -0.23; in experiment [2] it was -0.226; with Gal(a1-4)Gal(b1-4)GalNAc it was 5.47; in the experiment with Gal(b1-2)Gal, -0.185; in [3] it was 6.38. For the same molecule, the “glycan array binding signal (z-score)” value with Gal(b1-4)Glc6S is -0.229; in experiment [4], -0.239; in experiment [5], -0.233; in [6], -0.222; in experiment [7], -0.22; in experiment [8] it was 5.39. Also, the “glycan array binding signal (z-score)” value was -0.23 in [9]; 6.23 in experiment [10]; -0.152 in experiment [11]; -0.226 in experiment [12]; -0.209 with Neu5Ac(a2-6)GalNAc; -0.175 in experiment [13].
